# Wnt act: Wnt/beta-catenin pathway activation; 300,000 tested, 1.2% active; AID 743398; activation, % at 9.35 µM; Wnt/beta-catenin reporter cell assay, activator, plate reader; in the data active = activation above about 30%, passing the limit was not always enough; inconclusive = no clear call, values can overlap the other calls;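 also: 0% = neutral control wells and 100% = positive control wells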
# Ecoli rRNA inh: selective bacterial rRNA inhibition in E. coli | E. coli WT GFP vs humanized-ribosome RFP mutants, fluorescence, 24 h; hits give low values; DMSO median 0, no signal -100 | GFP signal change (wild-type ribosome), % (no concentration beside the values) | 350,000 tested, 1.6% active | AID 720706;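 active = significant combined selectivity score with lowered wild-type GFP, culture density cut under 30%, mutant RFP and density less affected; inactive = any of these conditions unmet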
# esBAF inh: inhibitors of esBAF chromatin remodeling in mouse ES cells; 350,000 tested, 2% active; Bmi1-luciferase knock-in reporter, 24 h; 100% = twice the neutral-well signal; AID 602393; reporter increase, % at 12.5 µM; in the data active = activation above about 40%; inconclusive = no clear call, values can overlap the other calls;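 also: 0% = median of the plate's neutral control wells and 100% = double that signal; a rise in the Bmi1 reporter signal indicates esBAF inhibition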
# MITF TRPM1 HTS: increases MITF-driven TRPM1 promoter luciferase signal; AID 588334; activation, % at 12.5 µM; 300,000 tested, 0.75% active; SK-MEL-5 TRPM1-promoter luciferase, 24 h; % of positive control, neutral wells = 0;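 active = mean activation of at least 80% with every replicate also reaching 80%; inconclusive = mean reaches 80% but some replicate falls short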;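 also: 0% = neutral control wells and 100% = parthenolide positive control wells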
# AF4-AF9 inh: blocks AF4 peptide binding to human AF9; 350,000 tested, 0.47% active; AlphaScreen, biotin-AF4 peptide binding to FLAG-AF9; AID 651704; inhibition, % at 10 µM; P42568;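 active = every replicate reaching a set inhibition limit, whatever the replicate mean, cut at about 25% in these data; inconclusive = mean inhibition reaches that limit but some replicates miss it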;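 also: 0% = plate neutral control median and 100% = total signal loss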
# The depositor's hits bear a star; ? = inconclusive; nt = not tested or not shown. This is a sample that favours compounds with a hit; in the whole collection about 3.7% have one here.
SMILES,Wnt act,Ecoli rRNA inh,esBAF inh,MITF TRPM1 HTS,AF4-AF9 inh
Cc1ccccc1S(=O)(=O)N1C[C@H](O)COC[C@H]2O[C@@H](CC(=O)N3CCC(Cc4ccccc4)CC3)CC[C@@H]21,nt,-22,1,nt,5
S=C(NCc1cccnc1)Nc1ccc(Oc2ccc(Cl)cc2)cc1,-5,-26*,-8,-13,4
COc1cccc(C(=O)OCC(=O)c2c[nH]c3ccccc23)c1OC,5,-20,44*,53,-5
Cc1ccc(-c2ccc(C3[C@H]4CNC[C@@H]3N4Cc3cccc(F)c3)cc2)cc1 (stereo partly drawn),nt,-3,nt,nt,1
O=C(c1ccccc1)c1cc2ccccc2o1,11,nt,49*,108*,nt
N#CC1=C2SCC(O)(c3ccccc3)N2C(=O)CC1c1cccs1 (stereo not drawn),-11,-37*,-4,-20,3
CCCN(C(=O)Cn1nc(C)c([N+](=O)[O-])c1C)c1c(N)n(Cc2ccccc2)c(=O)[nH]c1=O,2,6,nt,-3,-4
O=C(C[C@H]1CC[C@H]2[C@@H](COC[C@H](O)CN2C(=O)c2ccncc2)O1)NCc1ccc(-c2ccccc2)cc1,nt,-1,-2,nt,3
CN1CCC=C(C(=O)N2c3ccccc3Sc3ccc(Cl)cc32)C1,0,-22*,-2,-1,9
C[C@H](CO)N1C[C@H](C)[C@@H](CN(C)C(=O)Cc2ccccc2)OCCCC[C@H](C)Oc2ccc(NC(=O)CCCN(C)C)cc2C1=O,nt,3,-3,nt,-3
CCC(SC1=Nc2ccccc2C2=NC(CC(C)C)C(=O)N12)C(=O)Nc1ccc2c(c1)OCO2 (stereo not drawn),6,nt,51*,11,nt
COC(=O)c1cc(=O)nc(NN=Cc2ccccc2)s1,0,nt,nt,nt,-1
COc1ccc(OCC(=O)N/N=C\c2ccco2)cc1,-1,9,nt,-3,-1
Cc1ccc(C#N)c(SCc2ccccc2F)n1,-1,-25*,nt,nt,-3
COC(=O)c1c(-c2ccc(F)cc2)csc1NC(=O)c1ccco1,nt,nt,nt,118*,nt
C/C(=N\NC(=O)c1ccc2c(c1)OCCO2)c1ccccc1,47*,2,-44,nt,-3
Cc1ccc(-c2noc(C3CCCN(C(=O)c4ccccc4Br)C3)n2)cc1 (stereo not drawn),3,-30,51*,10,0
N#Cc1c(NC(=O)c2cnn3cccnc23)sc2c1CCCC2,24,-2,42*,46,-1
COc1ccc(NC(=O)c2ccc(-n3cnnn3)cc2)c([N+](=O)[O-])c1,-3,6,1,-2,26*
COc1ccc(NC(=O)c2onc(C)c2Cl)cc1OC,4,6,3,16,-3
Cc1c(CCOC(=O)CC23CC4CC(CC(C)(C4)C2)C3)sc[n+]1CC(=O)c1ccccc1,-6,-63,nt,-83,27*
COc1cc(C(=O)NC2(C(F)(F)F)NC(=O)N(CCCc3ccccc3)C2=O)cc(OC)c1OC (stereo not drawn),1,-35,nt,8,3
Cc1ccc(S(=O)(=O)NN2C(=O)/C(=C/c3ccc(C(=O)O)cc3)SC2=S)cc1,-1,8,-4,1,-5
Cc1ccc(Cc2c(-c3ccc(Br)cc3)nc3ccc(Cl)cn23)cc1,14,-27*,23,nt,2
Cc1cccc(-c2nc3ccccc3c(=O)n2N)c1,0,5,-1,-2,4
SMILES,Wnt act,Ecoli rRNA inh,esBAF inh,MITF TRPM1 HTS,AF4-AF9 inh
C[C@@H]1CCCCO[C@@H](CN(C)C(=O)c2ccccc2)[C@@H](C)CN([C@H](C)CO)C(=O)c2cc(NC(=O)Cc3ccccc3)ccc2O1,nt,3,-1,nt,-3
COC(=O)c1cccc(NC(=O)c2ccc3c(c2)C(=O)N(Cc2cccnc2)C3=O)c1C,-1,-2,-4,-4,-3
COc1cc2c(cc1OC)[C@@H]1Cc3cc4c(cc3[C@H](C2)N1C)OCO4,0,12,-7,-3,nt
Cc1cccc(N/C=C(\[N+](=O)[O-])S(=O)(=O)c2ccccc2)c1,-1,-5,nt,1,-2
CCOC(=O)c1oc2cccc(OC(C)=O)c2c1C,nt,nt,?,78,nt
CCN(Cc1ccccc1)Cc1nnnn1Cc1ccccc1,-1,nt,-3,-10,nt
COc1ccc(OC)c(NC(=O)Nc2nc(C(N)C(C)C)cs2)c1 (stereo not drawn),6,2,-7,nt,20
COc1ccc(Cl)cc1-c1nc(-c2ccc(Br)o2)no1,6,7,51*,nt,2
CNC[C@H]1Oc2c(NC(=O)Nc3ccccc3)cccc2C(=O)N([C@@H](C)CO)C[C@@H]1C,nt,0,5,nt,-1
O=C(Nc1ccc(CN2CCOCC2)cc1)c1cc2ccccc2o1,nt,nt,25,105*,nt

# High-throughput results from PubChem BioAssay.
